Pf growth 96h: P. falciparum growth inhibition at 96 hour, primary screen for plastid delayed-death inhibitors | P. falciparum luciferase reporter growth, 96 h | Potency, µM (titrated, usually from 28.7 µM), most hits filed as inhibitors | 320,000 tested, 6.9% active | AID 504834
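Compounds incubated with erythrocytes infected by luciferase-expressing P. falciparum (2% hematocrit, 0.05% parasitemia final) for 96 hours, 37 C in 5% CO2. Growth inhibition scored as decreased luciferase luminescence.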
HCMV antiviral: blocks human cytomegalovirus replication; HFF cells, HCMV-luciferase reporter, 72 h; hits give low values; activity change, negative = inhibition, % at 57.5 µM; 410,000 tested, 4.5% active; AID 1259415; in the data active = activity change below about -60%; inconclusive = no clear call, values can overlap the other calls; inactive = above about -39%
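Compounds were evaluated in HFFs infected with an HCMV luciferase reporter virus (MOI 1 PFU/cell). Luciferase in lysates collected 72 h post infection served as the replication measure.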
MARV entry inh: blocks Marburg virus binding to or entry into cells; Potency, µM (top dose mostly 37.8 µM), most hits filed as inhibitors; Marburg virus pseudotyped entry inhibition, cell reporter; AID 540276; 300,000 tested, 1.8% active; calls by dose curve; tested in HEK293 cells
HCV inhibitor: inhibitors of hepatitis C virus infection | Huh7.5.1 HCVcc-Cre infection, luciferase reporter, 44 h | Potency, µM (highest dose often 41.8 µM), actives largely listed as inhibitors | AID 651820 | 340,000 tested, 3.4% active
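Cells seeded at 1,000/well and cultured 4 h, then compounds added followed by HCVcc-Cre virus (~0.5 moi). After 44 h further culture, luciferase substrate was added, plates held 15 min at room temperature, and luminescence read for 15 sec.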
Pf growth 48h: P. falciparum growth inhibition at 48 hours (one generation). P. falciparum luciferase growth in erythrocytes, 48 h. Potency, µM (highest dose often 28.7 µM), hits mostly inhibitors. 310,000 tested, 5.9% active. AID 504832
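Here the parasites carry a stable luciferase gene and grow inside erythrocytes in Albumax-based RPMI medium with compound for one erythrocytic cycle. Activity is scored as loss of luminescent signal.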
LASV entry inh: blocks Lassa virus binding to or entry into cells; Lassa virus pseudotype entry inhibition, cell reporter; Potency, µM (top dose mostly 37.9 µM), usual class: inhibitors; 300,000 tested, 1.2% active; calls by dose curve; tested in HEK293 cells; note: nearly all actives have a fitted effect of over 50% in size
Of the large screens only hits and unclear results are named; the others gave an inactive call. Rows were chosen to be rich in hits. Some 14% of all compounds tested hit in one or more screens of this group. Unless noted, calls come from the whole dose curve; as a rule, active = well fitted inhibition curve with a large enough effect; inconclusive = small, poorly fitted or top-dose-only effect, or another doubt; inactive = no such curve, though single readings can be large or run the other way.

CCn1c(=O)c2sccc2n2c(CCCC(=O)Nc3ccc(C)cc3)nnc12	none (no result: Pf growth 96h, MARV entry inh, HCV inhibitor, Pf growth 48h)
Cc1ccccc1-n1c(/C=C/c2ccccn2)nc2ccccc2c1=O	Pf growth 96h inconclusive, HCMV antiviral -102, Pf growth 48h inconclusive (no result: MARV entry inh, LASV entry inh)
Cc1ccc(-c2csc3ncnc(NCCC(=O)O)c23)cc1	none
CCCc1cc(=O)[nH]c(SCC(=O)Nc2sc3c(c2C#N)CCC(C)C3)n1 (configuration not stated)	HCMV antiviral -61
Cc1ccc(Nc2ncnc3sc(C)c(C)c23)cc1	Pf growth 96h 9.3µM
NC(=S)N=Nc1ccc(O)cc1	MARV entry inh inconclusive (no result: Pf growth 96h, Pf growth 48h)
CN(C)c1ccc(/C=N/NC(=O)c2nnn(-c3nonc3N)c2COc2ccc(F)cc2)cc1	none
CC(Cc1ccccc1Sc1ccccc1O)N(C)C (configuration not stated)	Pf growth 96h 3.7µM, MARV entry inh inconclusive (no result: Pf growth 48h)
O=C(Nc1ccc(Cl)cc1)Nc1ccc(Cl)c(Cl)c1	Pf growth 96h 2.69µM, HCMV antiviral -98.4, HCV inhibitor inconclusive, Pf growth 48h 2.33µM (no result: MARV entry inh, LASV entry inh)
COc1ccc(C(CNC(=O)Cc2ccc(-c3ccccc3)cc2)N(C)C)cc1 (configuration not stated)	Pf growth 96h inconclusive, MARV entry inh 11µM, HCV inhibitor inconclusive, Pf growth 48h inconclusive
COc1cccc(NC(=O)C(C)Sc2nnc(C3CC3)n2C2CC2)c1 (configuration not stated)	Pf growth 48h inconclusive (no result: MARV entry inh, LASV entry inh)
COc1ccc(Cl)cc1-c1noc([C@@H]2O[C@H](CO)[C@H](O)[C@H](O)[C@H]2O)n1	HCMV antiviral -73 (no result: Pf growth 96h, MARV entry inh, HCV inhibitor, Pf growth 48h, LASV entry inh)
CC1CCc2c(sc(NC(=O)CSc3ncn[nH]3)c2C#N)C1 (configuration not stated)	HCMV antiviral -66, HCV inhibitor 11µM (no result: MARV entry inh, LASV entry inh)
CN(CC(=O)Nc1cccc(Cl)c1)S(=O)(=O)/C=C/c1ccccc1	none (no result: Pf growth 96h, MARV entry inh, HCV inhibitor, Pf growth 48h, LASV entry inh)
COc1cccc(CNC(=O)Cn2cccc2C(=O)c2ccccc2)c1	HCMV antiviral -95.8 (no result: Pf growth 96h, HCV inhibitor, Pf growth 48h)
Cc1ccc(-c2csc3ncnc(NCCN4CCOCC4)c23)cc1	Pf growth 96h 10µM, HCMV antiviral -70, MARV entry inh 11µM, HCV inhibitor inconclusive, Pf growth 48h 13µM, LASV entry inh inconclusive
CCN(CC)C(c1ccc(F)cc1)c1nnnn1C1CCCCC1 (configuration not stated)	Pf growth 48h inconclusive
CC(=O)Nc1ccccc1OCC(=O)c1cc(C)n(Cc2cccs2)c1C	HCMV antiviral -94, MARV entry inh inconclusive, HCV inhibitor inconclusive
CC(C)(C)N(NC(=O)Nc1ccc(F)cc1)C(=O)c1ccccc1	Pf growth 96h inconclusive
CC(C)(C)N(NC(=O)Nc1ccc(Cl)c(Cl)c1)C(=O)c1ccccc1	Pf growth 96h inconclusive, HCMV antiviral -79.6, MARV entry inh inconclusive, HCV inhibitor inconclusive, Pf growth 48h 11.7µM, LASV entry inh inconclusive
COc1cccc(CNC(=O)Cn2cccc2C(=O)c2ccccc2C)c1	Pf growth 96h inconclusive
O=Cc1ccc(O)c2ncccc12	Pf growth 96h inconclusive, MARV entry inh inconclusive, HCV inhibitor inconclusive, Pf growth 48h 6.6µM, LASV entry inh inconclusive (no result: HCMV antiviral)
c1ccc2c(-c3ccncc3)c[nH]c2c1	HCV inhibitor 7.94µM, Pf growth 48h inconclusive (no result: Pf growth 96h)
Cc1cnc(C(=O)Nc2ccccc2F)cn1	none (no result: Pf growth 48h)
Cc1cc(C)c2cc(C(O)c3nnnn3Cc3ccccc3)c(=O)[nH]c2c1 (configuration not stated)	Pf growth 48h inconclusive
C=CCn1c(=O)c2ccccc2n2nnc(C(=O)OCC)c12	HCMV antiviral -63
Cc1c[n+](CC(=O)c2ccccc2)c(C)cn1	Pf growth 96h inconclusive, HCV inhibitor inconclusive
CCCCCCN1C[C@H](n2cc(-c3ccc(F)cc3)nn2)[C@@H](O)C[C@@H]1c1ccc(C)cc1	HCMV antiviral -81 (no result: Pf growth 96h, MARV entry inh, HCV inhibitor, Pf growth 48h, LASV entry inh)
Cc1ccc(S(=O)(=O)Nc2cccc3cccnc23)cc1	Pf growth 96h 3.7µM, HCMV antiviral -105, MARV entry inh inconclusive, HCV inhibitor inconclusive, LASV entry inh inconclusive (no result: Pf growth 48h)
O=C(Nc1ccncc1)c1ccc(Cl)c(S(=O)(=O)N2CCc3ccccc32)c1	Pf growth 96h 3.7µM, HCMV antiviral -69, MARV entry inh inconclusive, HCV inhibitor 10µM, Pf growth 48h 3.3µM, LASV entry inh 7.9µM
CCO[C@H](c1cc(OC)cc([N+](=O)[O-])c1OC)[C@H](C)[C@@H](OC)[C@H](C)C=CCC(=O)OC	none (no result: Pf growth 96h, HCMV antiviral, HCV inhibitor, Pf growth 48h, LASV entry inh)

Source: PubChem (National Center for Advancing Translational Sciences (NCATS))
